Pf growth 48h: Primary qHTS for delayed death inhibitors of the malarial parasite plastid, 48 hour incubation; P. falciparum luciferase growth in erythrocytes, 48 h; Potency, µM (titrated, usually from 28.7 µM), hits mostly inhibitors; hit rate 5.9% among 310,000
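Parasite viability was followed by luminescence of a genomically integrated firefly luciferase. Cultures held 0.1% parasitemia at 2% hematocrit (final), incubated under 5% CO2 at 37 C.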
SARS PLpro yeast: qHTS of Yeast-based Assay for SARS-CoV PLP; Potency, µM (doses to about 32.9 µM), actives largely listed as activators; S. cerevisiae expressing SARS-CoV PLpro, growth rescue; hit rate 0.19% among 330,000; AID 485353, 2010; calls by dose curve; further: nearly all actives have a fitted effect of over 55% in size
Sm TGR inh: qHTS Assay for the Inhibitors of Schistosoma Mansoni Peroxiredoxins. purified TGR, DTNB reduction, TNB absorbance 405 nm. Schistosoma mansoni thioredoxin glutathione reductase (TGR), Q962Y6. Potency, µM (highest dose often 114 µM), usual class: inhibitors. hit rate 3% among 360,000. AID 485364, 2010; further: nearly all actives have a fitted effect of over 60% in size
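First, TGR (20 nM dispensed) and NADPH were mixed with compound. Second, a 15 min room-temperature incubation followed. Third, further NADPH and then DTNB were added to start the reaction. Finally, TNB absorbance was monitored kinetically.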
Pf growth 96h: Primary qHTS for delayed death inhibitors of the malarial parasite plastid, 96 hour incubation | P. falciparum luciferase reporter growth, 96 h | Potency, µM (titrated, usually from 28.7 µM), usual class: inhibitors | hit rate 6.9% among 320,000 | AID 504834, 2011
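Parasite growth measured via integrated firefly luciferase reporter in P. falciparum. Infected erythrocytes at 2% hematocrit, 0.05% parasitemia final were treated 96 hours at 37 C under 5% CO2, and luminescence was read.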
Each line names hits and unclear results; the compound was inactive in the other large screens. Compounds with a hit are over-represented: about 12% of the library has one in this group of screens. Unless noted, the call rests on the fitted dose curve; in most records, active means well fitted curve in the direction sought with a large enough effect; inconclusive means small, poorly fitted or top-dose-only effect, or another doubt; inactive means no such curve, though single readings can be large; an effect the other way counts as inactive or inconclusive.

CCc1ccc2ncc(S(=O)(=O)c3ccc(Cl)cc3)c(N3CCN(CC)CC3)c2c1	none (no result: Pf growth 48h, SARS PLpro yeast, Pf growth 96h)
Cc1c(Cl)cccc1NS(=O)(=O)c1ccc(-c2ccc(=O)[nH]n2)o1	none
Cc1cc(C(=O)O)ccc1N=Cc1c(O)ccc2ccccc12	Sm TGR inh 50.1µM, Pf growth 96h 11.7µM
CCn1c2c(c(=N)c3c1CCC3)CCC2	Pf growth 48h 0.47µM, Pf growth 96h 0.19µM
CC(C)(C)c1ccc(OCC(=O)N2CCN(c3ccccn3)CC2)cc1	Pf growth 48h inconclusive, Pf growth 96h inconclusive
CC1Cc2ccccc2N1C(=S)NC(=O)c1ccco1 (centres undefined)	none
O=C(O)Cn1cc(/C=C2\C(=O)NC(=O)N(Cc3ccco3)C2=O)c2ccccc21	Sm TGR inh 5µM
COc1cccc(Cn2c(Oc3ccccc3)nc3c2c(=O)n(C)c(=O)n3C)c1	Pf growth 48h 0.66µM, Pf growth 96h inconclusive
CCOc1cccc2cc(-c3nc4sc5c(c4c(=O)[nH]3)CCC(C)C5)c(=O)oc12 (centres undefined)	none (no result: Pf growth 48h, SARS PLpro yeast, Pf growth 96h)
Cc1ccc(-c2ccc(/C=N\NC(=O)c3cc4c(ccc5ccccc54)o3)o2)cc1[N+](=O)[O-]	Pf growth 48h inconclusive, Pf growth 96h 2.94µM
CC(=O)Nc1cccc(C(=O)/C=C/c2ccco2)c1	Pf growth 48h inconclusive, Sm TGR inh 28µM, Pf growth 96h inconclusive
Cc1ccc(C(=O)c2ccccc2C(=O)OCC(=O)N2CC(C)CC(C)C2)cc1 (centres undefined)	Pf growth 48h 7.38µM, Pf growth 96h 7.38µM
COc1ccc(NC(=O)COC(=O)c2c3c(nc4ccccc24)CCCC3)cc1	Pf growth 48h inconclusive, Pf growth 96h inconclusive
CCOC(=O)C1CCN(C(c2cccc(F)c2)c2c(O)cc(C)n(Cc3ccco3)c2=O)CC1 (centres undefined)	Sm TGR inh 10µM (no result: Pf growth 48h, SARS PLpro yeast, Pf growth 96h)
CCCc1cc(O)c2c(C)cc(=O)oc2c1	Pf growth 48h inconclusive, Pf growth 96h 12µM
Cc1ccc(C2=C(O)c3ccccc3C(=O)C2=O)cc1	Pf growth 48h inconclusive
Cc1ccc(S(=O)(=O)Nc2ccc(-c3csc(-c4ccccc4)n3)cc2)cc1	none
c1ccc(C2OCCN3CCCCC23)cc1 (centres undefined)	none
CCC1Nc2ncnc(N3CCCCC3)c2N(Cc2ccc(C)cc2)C1=O (centres undefined)	none (no result: Pf growth 48h, Sm TGR inh, Pf growth 96h)
COc1ccc(C)cc1NC(=O)C1CCCN(S(=O)(=O)c2ccc3c(c2)oc(=O)n3C)C1 (centres undefined)	none (no result: Pf growth 48h, SARS PLpro yeast, Pf growth 96h)
O=C(CC(=O)Nc1ccc(Cl)cc1)N/N=C\c1cccc(F)c1	Pf growth 96h 10.4µM
CSCCC(NC(=O)c1ccccc1Br)C(=O)NNC(=O)c1ccncc1 (centres undefined)	none
Cc1ccc2nc(-c3ccc(SCC(=O)Nc4ccc5c(c4)OCCO5)nc3)[nH]c2c1	none
COc1ccc(N2CSC3=C(C#N)C(c4ccc(OC)c(OC)c4)CC(=O)N3C2)c(OC)c1 (centres undefined)	Sm TGR inh 7.9µM (no result: Pf growth 48h)
Cc1ccc(NS(=O)(=O)N2CCOCC2)cc1	Pf growth 96h inconclusive
COCCCn1c(SCC(=O)NC2CCCCC2)nnc1-c1ccco1	Pf growth 96h 2.3µM
Clc1cccc(N2CCN(c3c4c(nc5nncn35)CCC4)CC2)c1	none (no result: Pf growth 48h, SARS PLpro yeast, Pf growth 96h)
COc1cccc(COc2nc3c(c(=O)n(C)c(=O)n3C)n2C)c1	Pf growth 96h 4.1µM
Cn1c(CN2CCCCC2)nc2cc(NC(=O)c3cccc(Br)c3)ccc21	Pf growth 96h 4.65µM (no result: Pf growth 48h)
Cc1ccc(NC(=O)Cn2cc(S(=O)(=O)N3CCN(c4ccccc4F)CC3)c3ccccc3c2=O)cc1F	none (no result: Pf growth 48h, SARS PLpro yeast, Pf growth 96h)
CC(=O)N1c2ccc(S(=O)(=O)N(C)CC(=O)NCc3ccccc3)cc2CC1C (centres undefined)	Pf growth 96h inconclusive
CCOc1ccc(NC(=O)c2c3c(nc4ccccc24)CCC3)cc1	Pf growth 48h 4.1µM, Pf growth 96h 3.7µM
FC(F)(F)c1ccc(/C=N/NC(=S)NC2CCCCC2)cc1	Pf growth 48h inconclusive, Pf growth 96h 3.29µM
Cc1cn(-c2ccccc2)c(C)c1/C=N\Nc1nc(N2CCOCC2)nc(N2CCOCC2)n1	Pf growth 48h 8.3µM (no result: Sm TGR inh)
COc1ccc(C)cc1S(=O)(=O)N1CCN(C(=O)c2ncoc2-c2cccc(F)c2)CC1	Pf growth 96h 0.66µM
Cc1cccc2c1cnn2C(=O)CCC(=O)NCc1ccc(F)cc1	SARS PLpro yeast inconclusive, Pf growth 96h 14.7µM
O=c1c2ccccc2ncn1Cc1ccccc1	Pf growth 96h inconclusive
COc1cccc(CN2C(=NC(=O)C3CC3)SC3CS(=O)(=O)CC32)c1 (centres undefined)	SARS PLpro yeast inconclusive
COC(=O)COc1ccc(/C=C2\C(=O)NC(=S)N(c3ccc(C)cc3)C2=O)cc1OC	Sm TGR inh 13µM, Pf growth 96h inconclusive
COc1ccc(NC(=O)C2CCCN(S(=O)(=O)c3ccc4c(c3)CCCN4C(C)=O)C2)cc1 (centres undefined)	Pf growth 48h 11.7µM
CC1CCC(=NNC(=O)Cc2ccccc2)CC1 (centres undefined)	Pf growth 48h inconclusive, Pf growth 96h inconclusive
CCOC(=O)/C=c1\s/c(=C(\C#N)C(N)=O)n(-c2ccccc2)c1=O	Sm TGR inh 10µM
Cc1ccc(-c2nnc(Nc3cccc(C(F)(F)F)c3)c3ccccc23)cc1S(=O)(=O)N1CCOCC1	none (no result: Pf growth 48h, SARS PLpro yeast, Pf growth 96h)
Cc1ccc(OCC(O)CN2CCc3ccccc3C2)c(C)c1 (centres undefined)	Sm TGR inh inconclusive
Oc1ccc(C[C@H]2CNCCN2CC2(c3ccccc3)CC2)cc1	Pf growth 48h inconclusive, Pf growth 96h inconclusive
CCN(CCNC(=O)c1ccc(CSc2nc3ccncc3[nH]2)cc1)c1ccccc1	Pf growth 48h 10µM
Cc1ccccc1-n1c(SCC(=O)O)nc2sc3c(c2c1=O)CCCC3	Pf growth 96h inconclusive
COc1ccc(CNc2ncnc3c2c(-c2ccccc2)cn3-c2ccc(C)c(Cl)c2)cc1	none (no result: Pf growth 48h, SARS PLpro yeast, Pf growth 96h)
CCN1C=CC2=C(C#N)C(N)C(C#N)(C#N)C(c3ccccc3C(F)(F)F)C2C1 (centres undefined)	Pf growth 48h 2.9µM, Pf growth 96h inconclusive
Cc1nonc1CN(C)C(=O)CC1C(=O)NCCN1Cc1cccc(C(F)(F)F)c1 (centres undefined)	Sm TGR inh inconclusive, Pf growth 96h 10.4µM
c1ccc(-n2ncc3c(NCc4cccs4)ncnc32)cc1	none
CCC(=O)N1CCc2cc(S(=O)(=O)CCC(=O)N3CCN(c4ccc(F)cc4)CC3)ccc21	Pf growth 96h 1µM
CCC(CO)NC1=C([N+](=O)[O-])C(=O)CC(C)(C)C1 (centres undefined)	none
COc1ccc(N2C(=O)N3[C@H](c4cccc(C)c4)[C@@H]4C(=O)N(Cc5ccccc5)C(=O)[C@@H]4[C@]3(Cc3ccccc3)C2=O)cc1	Pf growth 48h inconclusive, Pf growth 96h 4.7µM
O=C(Cn1c(=O)oc2ccccc21)NCc1cccc(Cl)c1	none (no result: Pf growth 48h, SARS PLpro yeast, Pf growth 96h)
COc1ccc(NC(=O)CCS(=O)(=O)c2ccc3c(c2)CCN3C(C)=O)cc1	Pf growth 96h 11.7µM
COc1cc(/C=C(\C#N)c2nn(CCO)c(N)c2C#N)cc(OC)c1OC	Pf growth 48h 7.38µM
O=C(COc1ccccc1)Nc1ccc(S(=O)(=O)N2CCCCCC2)cc1	Pf growth 96h inconclusive (no result: Pf growth 48h)
O=C(COC(=O)c1n[nH]c2ccccc12)Nc1cccc(S(=O)(=O)N2CCOCC2)c1	Pf growth 48h inconclusive, Pf growth 96h inconclusive
CCN(c1ccccc1)S(=O)(=O)c1ccc2c(c1)CC(C)N2C(=O)C1CC1 (centres undefined)	Pf growth 48h inconclusive, Pf growth 96h 4.1µM

Bioassay records: PubChem, National Center for Advancing Translational Sciences (NCATS)
